Screens: PubChem BioAssay, several laboratories
Compounds with a hit are over-represented: about 32% of the library has one in this group of screens.
CYP2C9 act – increases human cytochrome P450 2C9 activity | AID 1024 | 96,000 tested, 1.4% active | recombinant CYP2C9, luciferin-H conversion, luminescence; stronger effect = higher value; factor 1 = untreated enzyme, 0 = blocked | activation factor at 5 µM | P11712;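 active = activation factor of 2 or more for CYP2C9 at a 5 µM dose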;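 note: 0 = sulfaphenazole-blocked wells and 1 = vehicle-only wells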
Target sequence (P11712 whole entry, looked up): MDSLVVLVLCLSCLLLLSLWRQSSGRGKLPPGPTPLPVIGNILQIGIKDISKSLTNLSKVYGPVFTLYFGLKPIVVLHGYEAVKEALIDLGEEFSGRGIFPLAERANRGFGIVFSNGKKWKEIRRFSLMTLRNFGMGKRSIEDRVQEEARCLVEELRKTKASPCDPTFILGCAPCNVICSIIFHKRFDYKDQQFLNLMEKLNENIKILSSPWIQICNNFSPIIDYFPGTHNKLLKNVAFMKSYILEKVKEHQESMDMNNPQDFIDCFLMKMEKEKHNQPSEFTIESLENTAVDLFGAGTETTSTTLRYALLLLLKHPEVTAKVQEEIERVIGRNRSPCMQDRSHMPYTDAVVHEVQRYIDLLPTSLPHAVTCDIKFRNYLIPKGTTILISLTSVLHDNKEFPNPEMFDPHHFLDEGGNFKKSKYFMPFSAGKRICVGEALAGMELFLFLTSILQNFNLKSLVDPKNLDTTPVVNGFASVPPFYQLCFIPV
PostGolgi yeast – growth inhibition of a yeast mutant, post-Golgi transport screen; 98,000 tested, 0.9% active; AID 739; post-Golgi transport phenotypic cell assay; inhibition, % at 10 µM;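 note: yeast cells grown in 1536-well plates; yeast grown about 18 h at 30C before absorbance read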
CYP2C19 inh – inhibitors of human CYP2C19. CYP2C19 Supersomes, luciferin-H EGE luminescence, 30 min. inhibition, % at 5 µM. 96,000 tested, 21% active;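 active = CYP2C19 inhibition above a set limit at 5 µM in the primary screen, cut at about 50% in these data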;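 note: plate controls were negative control wells for no effect and 2.5 mM tranylcypromine positive control for full effect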
CYP2C9 inhib – human CYP2C9 inhibition; inhibition, % at 5 µM; P11712; CYP2C9 Supersomes, luciferin-H conversion, luminescence; 96,000 tested, 20% active;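 active = blocking of liver enzyme CYP2C9 beyond about 50% at 5 µM, limit read from the data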
CYP2C19 act – activators of human cytochrome P450 2C19 | recombinant CYP2C19, luciferin-H EGE luminescence; stronger effect = higher value; 0 = fully inhibited enzyme, 1 = untreated enzyme | activation factor at 5 µM | 96,000 tested, under 10 active;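 active = activation factor of at least 2 at 5 µM in the primary screen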;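 note: 0 = wells with 2.5 mM tranylcypromine and 1 = vehicle-only wells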
PostGolgi ctrl – yeast control strain growth, post-Golgi counter-screen; efflux-deficient yeast background strain, growth absorbance A615, 16 h; inhibition, % at 10 µM; 98,000 tested, 5% active
* hit, by the source's call; · = no result shown. Cut-off read from the data, not from the text of the source, unless noted: active = inhibition above about 30%; inactive = the rest.

SMILES	CYP2C9 act	PostGolgi yeast	CYP2C19 inh	CYP2C9 inhib	CYP2C19 act	PostGolgi ctrl
O=C(Cn1c(=O)c2c(ncn2Cc2ccccc2)n(Cc2ccccc2)c1=O)N1CCCC1	0.5	4	67*	49	0.3	1
CCOC(=O)C1CCN(Cc2cnc(Oc3ccc(Cl)cc3C)s2)CC1	0.9	49*	1	9	1	17
CC(=O)NCC(=O)NC(C(=O)Nc1ccc2c(c1)OCCO2)c1ccccc1 (stereo not given)	1	-1	-4	-4	1	-2
O=C(CSc1nnc(NC(=O)CN2CCOCC2)s1)Nc1ccccc1	0.9	0	6	14	0.9	21
Cc1nc(-c2ccc(NC(=O)C3CCCCC3)cc2)cs1	1.1	-7	12	-5	0.9	0
CN(C)c1ccc(/C=N/c2cc(-c3ccccc3)nn2-c2ccccc2)cc1	0.5	27	2	52*	1	-4
Cc1c(C(=O)N2CCN(CCc3ccccc3)CC2)oc2ccccc12	1.3	7	73*	-25	0.3	13
CCOC(=O)N1CCN(C(=O)CNC(=O)c2nn(-c3ccc(OC)cc3)c(=O)c3ccccc23)CC1	0.9	-8	-2	14	1	3
CCn1c(=O)cc(SCC(=O)NCc2ccco2)c2ccccc21	1.7	-4	19	-74	0.8	3
CCC(C)Nc1c2c(nc3c(-c4ccccc4)c(C)nn13)CCC2 (stereo not given)	0.7	-5	4	28	1	39*
COc1ccc(NC(=O)c2ccco2)c(NC(=O)Cc2cccs2)c1	0.6	-9	40	41	0.6	-11
O=C(COC(=O)c1cccnc1)c1ccc(Cl)c(Cl)c1	0.6	-2	77*	39	0.2	9
CSc1nc(C)cc(NC(N)=O)n1	1.1	-4	7	-11	0.9	19
Cn1c(=O)c2c(SCc3c(F)cccc3Cl)nc(CC(C)(C)C)nc2n(C)c1=O	0.7	-4	3	32	1	0
C=CCSc1nc2ccccc2n1Cc1nnc(-c2cccs2)o1	0.5	1	67*	53*	0.3	8
O=C(CSc1nc2ccccc2c(=O)n1Cc1ccccc1)NCc1ccco1	1	1	9	0	0.9	5
O=C1CSc2ccc(C(=O)N3CCN(c4ccccn4)CC3)cc2N1	0.8	21	24	20	0.8	7
CN(c1ccc(C(=O)NCc2ccc3c(c2)OCO3)cc1)S(C)(=O)=O	1.1	-14	-18	-13	1.2	3
COc1cccc(/C=N/NC(=O)c2c(-c3ccccc3)noc2C)c1	0.3	-4	50*	67*	0.5	2
C/C=C/Cn1c(Br)nc2c1c(=O)n(C)c(=O)n2C	1	-1	0	4	1	-5
Cc1ccnc2nc(C(=O)Nc3ccc4c(c3)OCO4)nn12	0.6	1	75*	44	0.2	1
CCN(CC)S(=O)(=O)c1ccc(-n2cnnn2)c(C)c1	1	16	36	4	0.6	3
Cc1cc(-c2csc(N)n2)c(C)n1CCC(C)C	0.2	0	95*	81*	0	-9
CN(C)CCCOc1ccc(C(C)(C)c2ccccc2)cc1	1	1	8	0	0.9	3
CCc1ccc(-c2nc(CN3CCCC(C(=O)O)C3)c(C)o2)cc1 (stereo not given)	0.9	-11	3	10	1	8
SMILES	CYP2C9 act	PostGolgi yeast	CYP2C19 inh	CYP2C9 inhib	CYP2C19 act	PostGolgi ctrl
CCCSC1=C(C#N)C(c2ccccc2OCC)CC(=O)N1 (stereo not given)	0.8	-4	47	23	0.5	7
CCc1ccc2c(c1)C(c1ccc([N+](=O)[O-])cc1)=NNC(c1ccc(F)cc1)=N2	1	26	-17	-2	1.2	3
O=C(O)CC(CNS(=O)(=O)c1ccccc1)c1ccccc1 (stereo not given)	0.9	1	6	6	0.9	-6
O=C(NCc1ccccn1)c1cn(Cc2ccccc2)nn1	1.1	0	-7	-6	1.1	4
CCC(Sc1nc2ccc(N)cc2s1)C(=O)Nc1nccs1 (stereo not given)	0.4	-8	77*	62*	0.2	6
COc1ccc(S(=O)(=O)N(CC(=O)O)Cc2ccccc2)cc1OC	0.8	-4	8	19	0.9	12
O=C1c2ccccc2C(Nc2ccc(Cl)cc2)N1CCN1CCOCC1 (stereo not given)	0.9	-10	75*	6	0.2	4
O=C(NNC(=O)c1cc(OCC(F)(F)F)ccc1OCC(F)(F)F)c1cccc(C(F)(F)F)c1	0.6	-1	24	40	0.8	-6
COc1ccc(CN(C2CCCC2)S(=O)(=O)c2ccc(-n3cnnn3)c(OC)c2)cc1OC	0.5	22	46	46	0.5	1
O=c1c2ccccc2c(/C=N/n2cnnc2)c(O)n1-c1ccccc1F	0.4	4	-3	58*	1	21
CC(C)(C)NC(=O)c1ccccc1-c1nc(-c2ccccc2Cl)no1	0	4	85*	100*	0.2	30*
CCN(CC(=O)Nc1ccc2c(c1)OCCO2)Cc1cc(=O)oc2c(C)c(C)ccc12	0.2	-3	92*	84*	0.1	14
O=C(O)c1ccc(CSc2ncn[nH]2)cc1	1	-4	10	-3	0.9	1
O=C1C(Cc2ccccc2)NC(=S)N1c1ccccc1 (stereo not given)	0.8	0	48	20	0.5	1
CC1CC(C)CN(C(=O)CCCn2c(=S)[nH]c3ccccc3c2=O)C1 (stereo not given)	0.6	-7	85*	39	0.1	-1
N#CCCn1nc(-c2ccccc2)cc1-n1c(C(F)(F)F)nc2ccccc21	0	-3	87*	96*	0.1	16
Cn1c(NC(=O)Cc2ccc(F)cc2)cc(=O)n(C)c1=O	1.1	0	-13	-14	1.1	-8
COc1ccc(CNc2nc3c(c(C(F)(F)F)n2)CCCCC3)cc1	0.5	-6	31	53*	0.7	39*
O=C(NCC1COc2ccccc2O1)C1CCN(S(=O)(=O)c2cccc3nsnc23)CC1 (stereo not given)	1.7	-3	59*	-66	0.4	-3
c1ccc(CC2CCN(Cc3nc(-c4ccccc4)no3)CC2)cc1	0.9	4	14	10	0.9	22
O=C(CSc1nc2ccccc2o1)Nc1ccc(Cl)cc1	0.5	-13	24	50	0.8	16
CN(C1CCCCC1)S(=O)(=O)c1ccc(NC(=O)C2CCCCC2C(=O)O)cc1 (stereo not given)	1	-6	12	1	0.9	33*
c1ccc(-c2noc(-c3cccc4ccccc34)n2)cc1	0.9	0	6	14	0.9	1
Cc1ccc(OCc2nnc(SCc3nc4ccccc4[nH]3)n2Cc2ccco2)cc1	0.4	-4	19	65*	0.8	32*
Cc1ccc(SC(C)C(=O)Nc2cccnc2)cc1 (stereo not given)	0.9	6	39	8	0.6	-1
